Test results: the supplement of paper PMC10981050
Several values for one entry are separate records, joined by “and”; a condition that tells them apart may be missing. Identical values can stand only once. Counter-ions that a name gives are not always drawn.

Key:
Test in all cases: cell viability relative to vehicle control; higher = less cytotoxic
Conditions in all cases: 10 µM
K562 = test system: K562
Summary of the method: (§1)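 Mutant clones made by CRISPR editing and their isogenic wild-type counterparts, from four leukaemia lines, were exposed to a single 10 µM dose of each library compound for 48 h. The supernatant was then removed and CellTiter-Glo luminescence was read. Viability was reported as percent of the on-plate vehicle control.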

MARIMO = test system: MARIMO
Summary of the method: as §1

MOLM14 = test system: MOLM14
Summary of the method: as §1

OCI-AML2 = test system: OCI-AML2
Summary of the method: as §1

Compound	cell viability (K562; SRSF2 genotype: SRSF2 P95H/wt)	cell viability (K562; SRSF2 genotype: SRSF2 wt/wt) [%]	cell viability (MARIMO; SRSF2 genotype: SRSF2 P95H/wt) [%]	cell viability (MARIMO; SRSF2 genotype: SRSF2 wt/wt) [%]	cell viability (MOLM14; SRSF2 genotype: SRSF2 P95H/wt) [%]	cell viability (MOLM14; SRSF2 genotype: SRSF2 wt/wt) [%]	cell viability (OCI-AML2; SRSF2 genotype: P95H/wt) [%]	cell viability (OCI-AML2; SRSF2 genotype: wt/wt) [%]
Cc1cc(/C=C/C#N)cc(C)c1Nc1ccnc(Nc2ccc(C#N)cc2)n1 [Rilpivirine]	35.2% and 46.8%	50.1	61.8	59.8	49.6	43.9	44.2	48
O=C(O)Cc1cccc2ccccc12 [1-Naphthaleneacetic acid]	98% and 100%	98.1	95.7	98.3	106	97.5	104	97.4
C=C1C(=O)O[C@@H]2C[C@@]3(C)CCCC(=C)[C@@H]3C[C@H]12 [Isoalantolactone]	27.5% and 44.2%	40.2	23	25.4	12	16.1	1.8	6.98
NNc1nncc2ccccc12 [Hydralazine hydrochloride]	99.2% and 101%	96.3	97.6	101	98.1	99	106	87
Cc1ccccc1N1C(=O)c2cc(S(N)(=O)=O)c(Cl)cc2NC1C (stereo not given) [Metolazone (Zaroxolyn)]	104% and 99.9%	96.7	96	99.7	99.5	97	101	98.3
COc1cc2ncnc(Oc3ccc(CC(=O)Nc4cnn(C(C)C)c4)cc3)c2cc1OC	74.8% and 98.4%	72.4	113	107	16.1	14.1	36.1	42.4
CCN1CCN(Cc2ccc(Nc3ncc(F)c(-c4cc(F)c5nc(C)n(C(C)C)c5c4)n3)nc2)CC1	1.86% and 0.59%	0.69	0.46	0.64	0.3	0.31	0.29	0.39
CN(CCOc1ccc(NS(C)(=O)=O)cc1)CCc1ccc(NS(C)(=O)=O)cc1 [Dofetilide (Tikosyn)]	97.8% and 97%	101	97	104	95.8	101	99	107
COc1cccc2c1c(O)c(C(=O)N(C)c1ccc(C(F)(F)F)cc1)c(=O)n2C [Tasquinimod]	108% and 106%	99.1	109	116	106	106	101	110
CC(C)=CCC[C@](C)(O[C@@H]1O[C@H](CO)[C@@H](O)[C@H](O)[C@H]1O)[C@H]1CC[C@]2(C)[C@@H]1[C@H](O)C[C@@H]1[C@@]3(C)CC[C@H](O)C(C)(C)[C@@H]3[C@@H](O[C@@H]3O[C@H](CO)[C@@H](O)[C@H](O)[C@H]3O[C@@H]3OC[C@@H](O)[C@H](O)[C@H]3O)C[C@]12C [Notoginsenoside R1]	98.4% and 101%	94.8	106	104	106	103	94.6	96.7
COc1ccc(C2CC(=O)c3c(O)cc(OC4OC(COC5OC(C)C(O)C(O)C5O)C(O)C(O)C4O)cc3O2)cc1OC (stereo not given) [Methyl-Hesperidin]	96.9% and 106%	97.8	107	114	108	107	107	104
CC(C)C[C@H](NC(=O)CNC(=O)c1cc(Cl)ccc1Cl)B(O)O [Ixazomib (MLN2238)]	2.07%	3.87	0.76	3.15	0.41	0.47	0.44	1.8
Cc1c(Cc2ccc3ccccc3n2)c2cc(F)ccc2n1CC(=O)O	102% and 99.7%	98.8	97.5	108	98.5	103	90.4	107
CC(C)CCCC(C)C1CCC2C3=CC=C4CC(O)CCC4(C)C3CCC21C (stereo not given) [7-Dehydrocholesterol]	88.5% and 88.6%	96.5	87.6	87	86.6	93.9	94.2	94.7
O=C(Cn1cnnn1)N[C@@H]1C(=O)N2C(C(=O)O)=C(CSc3nncs3)CS[C@H]12 [Ceftezole]	102% and 97.3%	103	96.3	105	105	104	103	109
O=C(O)c1cc(O)ccc1O [Gentisic acid]	100% and 104%	99.6	101	105	101	102	102	111
CCOc1cc2ncc(C#N)c(Nc3ccc(OCc4ccccn4)c(Cl)c3)c2cc1NC(=O)/C=C/CN(C)C [Neratinib (HKI-272)]	68.5% and 66.3%	62.6	42.1	41.8	54.1	53.4	13.3	36.9
CC[C@H]1OC(=O)C[C@@H](O)[C@H](C)[C@@H](O[C@@H]2O[C@H](C)[C@@H](O)[C@H](N(C)C)[C@H]2O)[C@@H](CCN2C[C@H](C)C[C@H](C)C2)C[C@@H](C)C(=O)/C=C/C(C)=C/[C@@H]1CO[C@@H]1O[C@H](C)[C@@H](O)[C@@H](OC)[C@H]1OC [Tilmicosin]	96.5% and 94.4%	99.4	95.6	106	98.5	103	93.3	105
COc1cccc(-n2c(=O)[nH]c3cc(Cl)n(-c4ccc(-c5cccc(OC)c5O)cc4)c3c2=O)c1	91.6% and 97.4%	93	108	117	107	102	95.8	97.3
COc1ccc(S(=O)(=O)Nc2cccnc2Nc2ccc(O)cc2)cc1	16.4% and 39.8%	36.7	7.19	9.01	16.8	5.56	9.51	11.2
